This is an account of results in PubChem BioAssay AID623901 (Broad Institute, 2012).

Molecules are shown by their SMILES. Where “and” joins values, the source holds several entries; their conditions need not be identical. Identical values can stand only once. Hit rate of the full screen: of about 340,000 compounds, about 470 (0.14%) were called active. Shown is part of a subset that was picked to be rich in actives. A number with no mark means an inactive call.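 The calls were made as follows: active = mean activation of 30% or more, with every replicate also reaching 30%; inconclusive = mean activation of 30% or more but some replicate falls short; inactive = the rest.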

A short description of this assay: miR-122 suppressors via Renilla sensor increase, primary screen, cell-based, Huh7 psiCHECK-miR122, Renilla luciferase, single point (AID 623901).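 Also: 0% = median of neutral control wells and 100% = median of positive control wells; higher luciferase signal means stronger suppression of miR-122 activity.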 The settings on record: 48 h, at 12.5 µM, active compounds read high.
As to `Cc1ccc(S(=O)(=O)Nc2ccc3ncccc3c2)cc1`, the activation is -146%.

Turning to `CCC(=O)N1C[C@@H](C)[C@@H](OC)CN(C)C(=O)c2ccc(NC(=O)C3CCCCC3)cc2OC[C@H]1C`, the activation is -2.5%.

Regarding `CC(C)C#Cc1ccc2c(c1)O[C@@H](CN(C)C(=O)CN(C)C)[C@@H](C)CN([C@H](C)CO)S2(=O)=O`, the activation was 1.71%.

Take `COc1ccccc1CNc1nc(Nc2ccccc2Cl)c2sccc2n1`: the activation is 44.5% (active).

On to `C[C@@H]1CN([C@H](C)CO)C(=O)c2cc(-c3ccccc3F)cnc2O[C@H]1CN(C)C(=O)NC1CCCCC1`, for which the activation was -3.04%.

As to `COCC(=O)N(C)C[C@H]1Oc2cc(C#CC(C)C)ccc2S(=O)(=O)N([C@H](C)CO)C[C@@H]1C`, the activation was -9.28%.

Regarding `COc1ccccc1-c1ccc2c(c1)O[C@H](CN(C)S(=O)(=O)c1ccc(C)cc1)[C@@H](C)CN([C@H](C)CO)S2(=O)=O`, the activation was 2.3%.

In the case of `C[C@@H]1CN([C@H](C)CO)C(=O)c2cccc(NS(=O)(=O)c3cn(C)cn3)c2O[C@H]1CN(C)CC1CC1`, the activation is -0.457%.

With `C[C@H](CO)N1C[C@H](C)[C@@H](CN(C)C(=O)C2CC2)Oc2cc(C#CC3CC3)ccc2S1(=O)=O`, the activation was -21%.

As to `O=C(NCCCn1ccnc1)c1cc(-c2ccccc2)on1`, the activation is -98.4%.

`C[C@H](CO)N1C[C@H](C)[C@@H](CN(C)S(=O)(=O)c2ccccc2)Oc2ncc(C#Cc3ccccc3F)cc2C1=O`: the activation was 1.81%.

In the case of `COc1ccccc1C#Cc1ccc2c(c1)O[C@@H](CN(C)Cc1cncnc1)[C@H](C)CN([C@@H](C)CO)S2(=O)=O`, the activation was 8.43%.

Turning to `C[C@H]1CN([C@@H](C)CO)C(=O)c2cc(C3=CCCCC3)cnc2O[C@@H]1CN(C)C(=O)Cc1ccccc1`, the activation is -4.91% and -1.39%.

Take `COc1ccccc1-c1cnc2c(c1)C(=O)N([C@H](C)CO)C[C@@H](C)[C@@H](CN(C)CC1CCCC1)O2`: the activation is 5.29%.

As to `C[C@@H](O)C#Cc1cnc2c(c1)C(=O)N([C@@H](C)CO)C[C@H](C)[C@H](CN(C)Cc1cncnc1)O2`, the activation was 3.47%.

In the case of `Cc1ccc(C(=O)Nc2ccccc2-c2ccccc2)cc1S(=O)(=O)Nc1ccccc1`, the activation was -94%.

Regarding `C[C@@H]1CN([C@@H](C)CO)C(=O)c2cc(-c3cncnc3)cnc2O[C@@H]1CN(C)Cc1ccncc1`, the activation is -14.3%.

In the case of `O=C1c2ccccc2C2=Nc3ccccc3SC(c3ccccc3F)C12` (configuration not stated), the activation was -162%.

Turning to `CO[C@H]1CN(C)C(=O)c2cc(NC(C)=O)ccc2OC[C@H](C)N(C(=O)CN(C)C)C[C@@H]1C`, the activation is -4.03%.

`Cc1ccc(S(=O)(=O)Nc2ccc3c(c2)CC(=O)N([C@@H](C)CO)C[C@H](C)[C@H](CN(C)Cc2ccc(C(=O)Nc4ccccc4N)cc2)O3)cc1`: the activation was -252%.

`CC(C)NC(=O)N(C)C[C@@H]1Oc2ncc(C3=CCCCC3)cc2C(=O)N([C@H](C)CO)C[C@@H]1C`: the activation was 5.61%.

Take `CC(C)C#Cc1ccc2c(c1)O[C@H](CN(C)Cc1ccccn1)[C@H](C)CN([C@H](C)CO)S2(=O)=O`: the activation is -14.1%.

Turning to `CS(=O)(=O)N(CC(=O)Nc1ccc(Cl)c(Cl)c1)C1CCCCC1`, the activation was -174%.

`COCC(=O)N(C)C[C@@H]1Oc2ncc(C#Cc3ccccc3OC)cc2C(=O)N([C@@H](C)CO)C[C@H]1C`: the activation is 5.1%.

With `CCCNC(=O)N(C)C[C@@H]1Oc2ncc(C#Cc3ccccc3F)cc2C(=O)N([C@@H](C)CO)C[C@H]1C`, the activation is 13.1%.

`CCOC(=O)c1c(S(=O)(=O)Nc2cccc(Cl)c2)c(C)n(C)c1C`: the activation is -92%.

As for `C[C@H](O)C#Cc1ccc2c(c1)O[C@H](CN(C)Cc1cncnc1)[C@H](C)CN([C@@H](C)CO)S2(=O)=O`, the activation was -0.322%.

As to `C[C@H](CO)N1C[C@H](C)[C@H](CN(C)C(=O)Nc2cccc3ccccc23)Oc2ncc(C#Cc3ccccc3)cc2C1=O`, the activation is 8.08%.

With `COc1ccc(NC(=O)Nc2ccc3c(c2)OC[C@@H](C)NC[C@@H](C)[C@H](OC)CN(C)C3=O)cc1`, the activation is 3.26%.

On to `COc1ccc(C#Cc2cnc3c(c2)C(=O)N([C@H](C)CO)C[C@H](C)[C@H](CN(C)S(=O)(=O)c2ccc(F)cc2)O3)cc1OC`, for which the activation is 8.05%.

As to `COCC#Cc1cnc2c(c1)C(=O)N([C@@H](C)CO)C[C@@H](C)[C@@H](CN(C)C(=O)Nc1ccccc1OC)O2`, the activation was 1.08%.

As to `COc1ccc(C)cc1S(=O)(=O)Nc1cc2c3c(c1)CCC(=O)N3CCC2`, the activation was -150%.

Take `COc1ccccc1-c1ccc2c(c1)O[C@@H](CN(C)C(=O)Nc1ccccc1)[C@H](C)CN([C@@H](C)CO)S2(=O)=O`: the activation was -1.07%.

Turning to `COc1ccc(-c2cc(NC(C)=O)c3ncc(-c4cc(OC)c(OC)c(OC)c4)n3c2)cn1`, the activation is -107%.

With `C[C@@H]1CN([C@@H](C)CO)S(=O)(=O)c2ccc(C#Cc3ccccc3)cc2O[C@@H]1CN(C)C(=O)Nc1ccccc1`, the activation was -3.74%.

With `CCCC(=O)Nc1ccc2c(c1)C(=O)N(C)[C@H]1CC[C@@H](CC(=O)NCc3cccc(F)c3)O[C@H]1CO2`, the activation was -120%.

As for `C=CCNC(=O)c1ccccc1NC(=O)c1ccc(Cl)c(S(=O)(=O)Nc2cccc(C)c2C)c1`, the activation is -155%.

Consider `COc1ccc(OC)c(S(=O)(=O)Nc2cccc(-c3ccc4nncn4n3)c2)c1`, for which the activation was -333%.

In the case of `COCC(=O)N(C)C[C@H]1Oc2cc(Br)ccc2S(=O)(=O)N([C@H](C)CO)C[C@H]1C`, the activation is -1.48%.

In the case of `C/C=C/c1ccc2c(c1)O[C@H](CN(C)C(=O)Cc1ccccn1)[C@H](C)CN([C@H](C)CO)S2(=O)=O`, the activation was -4.41%.

Turning to `CO[C@H]1CN(C)C(=O)c2ccc(NC(=O)C3CCC3)cc2OC[C@@H](C)NC[C@H]1C`, the activation was 2.77%.

With `CCCN(C)C[C@@H]1Oc2cc(C#CCc3ccccc3)ccc2S(=O)(=O)N([C@H](C)CO)C[C@@H]1C`, the activation was 7.02%.

For the molecule `C[C@H]1CN([C@@H](C)CO)C(=O)c2cc(-c3cccc(F)c3)cnc2O[C@@H]1CN(C)Cc1cncnc1`, the activation is -0.0525%.

`Cc1cc(C)cc(NS(=O)(=O)c2ccc(F)cc2)c1`: the activation is -117%.

With `O=C(CNCCC1=CCCCC1)Nc1ccccc1N1CCCCCC1`, the activation was 76.7% (active).

`CNC(=O)C[C@@H]1CC[C@H]2[C@H](COc3ccc(NC(=O)c4cccc(OC)c4)cc3C(=O)N2C)O1`: the activation was 50% (active).

For `COc1ccc(C#Cc2cnc3c(c2)C(=O)N([C@@H](C)CO)C[C@H](C)[C@@H](CN(C)CC2CCOCC2)O3)cc1`, the activation was 0.272%.
